Source: PubChem BioAssay AID1159580 (chemical genetic matrix, 2015)
Screen size: about 5,500 compounds; about 2,000 (36%) were called active. Roughly 18% stayed inconclusive and do not appear here. This is one part of the list. Unmarked numbers belong to inactive results. Cut-off read from the data, not from the text of the source: active = normalized growth mostly below about 0.91 (no sharp cut-off); inconclusive = no clear call, values can overlap the other calls; inactive = mostly above about 0.92.

Assay: chemical genetic growth profiling, strain panel (AID 1159580);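 note: tested at 20 µM; growth read once vehicle control cultures reached saturation at 30 °C; 1 = growth at the plate median or of vehicle wells; lower values mean less growth of the strain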
Details: S. cerevisiae deletion strains, growth OD
[1] = locus YAR019C, strain CDC15, stronger effect = lower value
[2] = locus YBL105C, strain PKC1, stronger effect = lower value
[3] = locus YBR135W, strain CKS1, stronger effect = lower value
[4] = locus YBR136W, strain MEC1, stronger effect = lower value
[5] = locus YBR160W, strain CDC28, stronger effect = lower value
[6] = locus YDL017W, strain CDC7, stronger effect = lower value
[7] = locus YDL028C, strain MPS1, stronger effect = lower value
[8] = locus YDL101C, strain DUN1, stronger effect = lower value
[9] = locus YDL108W, strain KIN28, stronger effect = lower value
[10] = locus YDL132W, strain cdc53, stronger effect = lower value
[11] = locus YDL214C, strain PRR2, stronger effect = lower value
[12] = locus YDR052C, strain DBF4, stronger effect = lower value
[13] = locus YDR054C, strain cdc34, stronger effect = lower value
[14] = locus YDR226W, strain ADK1, stronger effect = lower value
[15] = locus YDR477W, strain SNF1, stronger effect = lower value
[16] = locus YER123W, strain YCK3, stronger effect = lower value
[17] = locus YER133W, strain GLC7, stronger effect = lower value
[18] = locus YFL009W, strain cdc4, stronger effect = lower value
[19] = locus YFL029C, strain CAK1, stronger effect = lower value
[20] = locus YFR003C, strain YPI1, stronger effect = lower value
[21] = locus YFR019W, strain FAB1, stronger effect = lower value
[22] = locus YFR028C, strain CDC14, stronger effect = lower value
[23] = locus YGR040W, strain KSS1, stronger effect = lower value
[24] = locus YGR052W, strain FMP48, stronger effect = lower value
[25] = locus YGR092W, strain DBF2, stronger effect = lower value
[26] = locus YHR030C, strain SLT2, stronger effect = lower value
[27] = locus YHR079C, strain IRE1, stronger effect = lower value
[28] = locus YHR082C, strain KSP1, stronger effect = lower value
[29] = locus YHR205W, strain SCH9, stronger effect = lower value
[30] = locus YIL147C, strain SLN1, stronger effect = lower value
[31] = locus YJL095W, strain BCK1, stronger effect = lower value
[32] = locus YJL128C, strain PBS2, stronger effect = lower value
[33] = locus YJL157C, strain FAR1, stronger effect = lower value
[34] = locus YJR016C, strain ILV3, stronger effect = lower value
[35] = locus YJR066W, strain TOR1 (second series), stronger effect = lower value
[36] = locus YJR066W, strain TOR1, stronger effect = lower value
[37] = locus YKL048C, strain ELM1, stronger effect = lower value
[38] = locus YKL067W, strain YNK1, stronger effect = lower value
[39] = locus YKL101W, strain HSL1, stronger effect = lower value
[40] = locus YKL193C, strain SDS22, stronger effect = lower value
[41] = locus YKL203C, strain TOR2, stronger effect = lower value
[42] = locus YLR113W, strain HOG1, stronger effect = lower value
[43] = locus YLR133W, strain CKI1, stronger effect = lower value
[44] = locus YLR403W, strain SFP1, stronger effect = lower value
[45] = locus YML070W, strain DAK1, stronger effect = lower value
[46] = locus YMR001C, strain CDC5, stronger effect = lower value
[47] = locus YMR205C, strain PFK2 (second series), stronger effect = lower value
[48] = locus YMR277W, strain FCP1, stronger effect = lower value
[49] = locus YNL006W, strain LST8, stronger effect = lower value
[50] = locus YNL020C, strain ARK1, stronger effect = lower value
[51] = locus YNL161W, strain CBK1, stronger effect = lower value
[52] = locus YNL183C, strain NPR1, stronger effect = lower value
[53] = locus YNL207W, strain RIO2, stronger effect = lower value
[54] = locus YNL222W, strain SSU72, stronger effect = lower value
[55] = locus YNL307C, strain MCK1 (second series), stronger effect = lower value
[56] = locus YOL078W, strain AVO1, stronger effect = lower value
[57] = locus YOL136C, strain PFK27, stronger effect = lower value
[58] = locus YOR061W, strain CKA2, stronger effect = lower value
[59] = locus YOR119C, strain RIO1, stronger effect = lower value
[60] = locus YOR231W, strain MKK1, stronger effect = lower value
[61] = locus YOR329C, strain SCD5, stronger effect = lower value
[62] = locus YPL031C, strain PHO85, stronger effect = lower value
[63] = locus YPL153C, strain RAD53, stronger effect = lower value
[64] = locus YPL204W, strain HRR25, stronger effect = lower value
[65] = locus YPL209C, strain IPL1, stronger effect = lower value
[66] = locus YPR025C, strain CCL1, stronger effect = lower value
[67] = locus YPR106W, strain ISR1, stronger effect = lower value
[68] = locus YPR111W, strain DBF20, stronger effect = lower value
[69] = strain NNK1, stronger effect = lower value
[70] = strain TSCII, stronger effect = lower value

O=C(Nc1ccc(Cl)cc1)OCCSc1nc2ccccc2s1
normalized growth [1]: 0.987 | normalized growth [2]: 0.973 | normalized growth [3]: 0.979 | normalized growth [4]: 0.976 | normalized growth [5]: 0.979 | normalized growth [6]: 0.983 | normalized growth [7]: 0.982 | normalized growth [8]: 0.985 | normalized growth [9]: 0.978 | normalized growth [10]: 0.979 | normalized growth [11]: 0.883 | normalized growth [12]: 0.994 | normalized growth [13]: 0.973 | normalized growth [14]: 0.987 | normalized growth [15]: 0.959 | normalized growth [16]: 0.887 | normalized growth [17]: 0.93 | normalized growth [18]: 0.981 | normalized growth [19]: 0.975 | normalized growth [20]: 0.977 | normalized growth [21]: 0.848 | normalized growth [22]: 0.975 | normalized growth [23]: 0.929 | normalized growth [24]: 0.911 | normalized growth [25]: 0.928 | normalized growth [26]: 0.757 (active) | normalized growth [27]: 0.902 | normalized growth [28]: 0.86 | normalized growth [29]: 0.695 | normalized growth [30]: 0.988 | normalized growth [31]: 0.845 | normalized growth [32]: 0.944 | normalized growth [33]: 0.894 | normalized growth [34]: 0.985 | normalized growth [35]: 0.811 | normalized growth [36]: 0.833 | normalized growth [37]: 1.01 | normalized growth [38]: 0.901 | normalized growth [39]: 0.952 | normalized growth [40]: 0.983 | normalized growth [41]: 0.987 | normalized growth [42]: 0.859 (active) | normalized growth [43]: 0.93 | normalized growth [44]: 0.899 | normalized growth [45]: 0.894 | normalized growth [46]: 0.976 | normalized growth [47]: 0.95 | normalized growth [48]: 0.979 | normalized growth [49]: 0.991 | normalized growth [50]: 0.929 | normalized growth [51]: 0.985 | normalized growth [52]: 0.846 | normalized growth [53]: 0.983 | normalized growth [54]: 0.976 | normalized growth [55]: 0.909 | normalized growth [56]: 0.977 | normalized growth [57]: 0.902 | normalized growth [58]: 0.928 | normalized growth [59]: 0.984 | normalized growth [60]: 0.931 | normalized growth [61]: 0.987 | normalized growth [62]: 0.955 | normalized growth [63]: 0.95 | normalized growth [64]: 0.922 | normalized growth [65]: 0.982 | normalized growth [66]: 0.977 | normalized growth [67]: 0.984 | normalized growth [68]: 0.972 | normalized growth [69]: 0.988 | normalized growth [70]: 0.979

OC(=Cc1nc2ccccc2nc1C=C(O)c1ccc(Cl)cc1)c1ccc(Cl)cc1
normalized growth [1]: 0.993 | normalized growth [2]: 0.974 | normalized growth [3]: 0.983 | normalized growth [4]: 0.967 | normalized growth [5]: 0.984 | normalized growth [6]: 0.98 | normalized growth [7]: 0.97 | normalized growth [8]: 0.977 | normalized growth [9]: 0.961 | normalized growth [10]: 0.995 | normalized growth [11]: 0.895 | normalized growth [12]: 0.981 | normalized growth [13]: 0.972 | normalized growth [14]: 0.969 | normalized growth [15]: 0.856 | normalized growth [16]: 0.85 | normalized growth [17]: 0.9 | normalized growth [18]: 0.976 | normalized growth [19]: 0.976 | normalized growth [20]: 0.978 | normalized growth [21]: 0.918 | normalized growth [22]: 0.987 | normalized growth [23]: 0.855 | normalized growth [24]: 0.903 | normalized growth [25]: 0.793 | normalized growth [26]: 0.874 | normalized growth [27]: 0.96 | normalized growth [28]: 0.851 | normalized growth [29]: 0.882 | normalized growth [30]: 0.958 | normalized growth [31]: 0.933 | normalized growth [32]: 0.965 | normalized growth [33]: 0.84 | normalized growth [34]: 0.977 | normalized growth [35]: 0.852 | normalized growth [36]: 0.889 | normalized growth [37]: 0.868 | normalized growth [38]: 0.871 | normalized growth [39]: 0.8 | normalized growth [40]: 1 | normalized growth [41]: 0.932 | normalized growth [42]: 0.902 | normalized growth [43]: 0.884 | normalized growth [44]: 0.904 | normalized growth [45]: 0.855 | normalized growth [46]: 0.992 | normalized growth [47]: 0.859 | normalized growth [48]: 0.977 | normalized growth [49]: 0.982 | normalized growth [50]: 0.851 | normalized growth [51]: 0.983 | normalized growth [52]: 0.921 | normalized growth [53]: 0.966 | normalized growth [54]: 0.982 | normalized growth [55]: 0.823 | normalized growth [56]: 0.982 | normalized growth [57]: 0.867 | normalized growth [58]: 0.769 | normalized growth [59]: 0.921 | normalized growth [60]: 0.936 | normalized growth [61]: 0.983 | normalized growth [62]: 0.843 | normalized growth [63]: 0.862 | normalized growth [64]: 0.89 | normalized growth [65]: 0.979 | normalized growth (locus YPL256C, strain CLN2, stronger effect = lower value): 0.941 | normalized growth [66]: 0.979 | normalized growth [67]: 0.962 | normalized growth [68]: 0.954 | normalized growth [69]: 0.96 | normalized growth [70]: 0.989
